{"source": "PubChem BioAssay AID1878", "about": "(Sanford-Burnham Center for Chemical Genomics, 2009)", "note": "Among all 1,000 compounds or so, about 200 (20%) were called active. These entries were drawn from the full list. Entries with a potency or affinity are not part of this list. Unmarked numbers belong to inactive results. Cut-off read from the data, not from the text of the source: active = inhibition above about 55%; inactive = the rest."}
{"target": "Dual specificity protein phosphatase 3 (Homo sapiens) (UniProt P51452)", "sequence (P51452 whole entry, looked up)": "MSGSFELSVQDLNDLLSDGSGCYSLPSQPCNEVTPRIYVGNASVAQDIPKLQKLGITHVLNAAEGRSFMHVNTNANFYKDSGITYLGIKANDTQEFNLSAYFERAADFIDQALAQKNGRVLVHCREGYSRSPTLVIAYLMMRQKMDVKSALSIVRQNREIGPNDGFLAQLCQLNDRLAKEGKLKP", "experiment": "VHR1 phosphatase inhibitors, biochemical (AID 1878)", "details": "recombinant VHR phosphatase, fluorogenic substrate; at 13.3 µM; hits give high values"}
{"molecule": "CN1CCN(Cc2nc3ccccc3n2C)CC1CCO", "note": "(configuration not stated)", "inhibition": "-0.8%"}
{"molecule": "CCN(CC)CCCNC(=O)c1cn(C)c2ccc(S(=O)(=O)N(C)C3CCCCC3)cc2c1=O", "inhibition": "-8.9%"}
{"molecule": "CCCc1cc(SCC(=O)Nc2c(C)n(C)n(-c3ccccc3)c2=O)n2c(nc3ccccc32)c1C#N", "inhibition": "98.7% (active)"}
{"molecule": "Cc1cc(C)cc(NS(=O)(=O)c2ccc(-c3cnc(C4CC4)o3)cc2)c1", "inhibition": "13%"}
{"molecule": "COc1cccc(-c2cc(C(=O)N3CCc4ccccc4C3)[nH]n2)c1", "inhibition": "6.6%"}
{"molecule": "Cc1ccc(C)c(Nc2ccc3nonc3c2[N+](=O)[O-])c1", "inhibition": "-8.6%"}
{"molecule": "NC(=O)c1ccc(NC(=O)CS(=O)(=O)c2cn(CC(=O)N3CCCCC3)c3ccccc23)cc1", "inhibition": "-15.1%"}
{"molecule": "CCOC(=O)C1=C(N)Oc2ccc3ccccc3c2C1c1cccc(O)c1", "note": "(configuration not stated)", "inhibition": "-5.7%"}
{"molecule": "Cc1ccc(S(=O)(=O)NCC(=O)N2CCc3ccccc3C2)cc1", "inhibition": "7.4%"}
{"molecule": "COCCNC(=O)Cn1nc(-c2ccc(C)cc2)c2ccccc2c1=O", "inhibition": "2.6%"}
{"molecule": "CC(C)=C(NC(=O)c1ccccc1)C(=O)NCCc1nc2ccccc2[nH]1", "inhibition": "26.9%"}
{"molecule": "Oc1ccccc1/C=N/Nc1cc(N2CCCC2)nc(N2CCCC2)n1", "inhibition": "-15.5%"}
{"molecule": "O=C(/C=C/c1c(Cl)nc2ccccn12)N1CCN(c2ccc(F)cc2)CC1", "inhibition": "26.8%"}
{"molecule": "NC(=O)NC(=O)C(Nc1ccc(N2CCCCC2)cc1)c1ccccc1", "note": "(configuration not stated)", "inhibition": "3.2%"}
{"molecule": "OC(COC(c1ccc(F)cc1)c1ccc(F)cc1)CN1CCCC(C(F)(F)F)C1", "note": "(configuration not stated)", "inhibition": "-7.4%"}
{"molecule": "O=S1(=O)N(Cc2ccccc2F)CCCN1Cc1c(F)cccc1Cl", "inhibition": "44.5%"}
{"molecule": "O=C(O)C(Cc1ccccc1)N1C(=O)/C(=C/C=C/c2ccco2)SC1=S", "note": "(configuration not stated)", "inhibition": "71.7% (active)"}
{"molecule": "Cc1nnc(NC(=O)c2cccc(Br)c2)s1", "inhibition": "4%"}
{"molecule": "O=C1CCCN1CCC(=O)N1CCCC(CO)(Cc2ccccc2)C1", "note": "(configuration not stated)", "inhibition": "26.9%"}
{"molecule": "NC(=S)N/N=C/c1ccc2cccc(OCc3ccccc3)c2n1", "inhibition": "9.9%"}
{"molecule": "CCC1CCCCN1CCCNC(=O)c1ccc2c(c1)NC(=O)CN2C", "note": "(configuration not stated)", "inhibition": "-26.5%"}
{"molecule": "O=C(NC1CC2CCCC(C1)N2)c1ccccc1", "note": "(configuration not stated)", "inhibition": "-12.1%"}
{"molecule": "CC1(C)CC(NC(=S)Nc2ccc(S(N)(=O)=O)cc2)CC(C)(C)N1", "inhibition": "58.2% (active)"}
{"molecule": "CCOc1ccc(CNC(=O)c2cccc(NC(=O)C3=C(C)OCCS3)c2)cc1", "inhibition": "5.4%"}
{"molecule": "CCC(=O)N1c2ccc(S(=O)(=O)NCCc3ccc(C)cc3)cc2CC1C", "note": "(configuration not stated)", "inhibition": "7.9%"}
{"molecule": "Cc1ccc(S(=O)(=O)N2CCCCC2)c2nsnc12", "inhibition": "-2%"}
{"molecule": "Cc1ccc(NC(=O)COc2cccc(/C=C3\\SC(=S)N(CCC(=O)O)C3=O)c2)cc1Cl", "inhibition": "79.2% (active)"}
{"molecule": "CCOC(=O)c1c(C)n(CCOc2ccccc2)c2ccc(O)cc12", "inhibition": "14.4%"}
{"molecule": "Cc1ccc(CN2CCN(Cc3cccc(C)n3)CC2CCO)cc1", "note": "(configuration not stated)", "inhibition": "3.8%"}
{"molecule": "CCOC(=O)c1sc2ncnc(Nc3cccc(C(=O)O)c3)c2c1C", "inhibition": "-6.2%"}
{"molecule": "O=C(Nc1ccccc1Cl)c1cc2ccccc2o/c1=N\\O", "inhibition": "-1%"}
{"molecule": "COc1ccc(-c2nnc(SC(C)C(=O)NNC(=O)c3ccc(C)cc3)o2)cc1", "note": "(configuration not stated)", "inhibition": "-2.9%"}
{"molecule": "O=[N+]([O-])c1ccc(N2N=C(c3ccccc3)CC2c2ccccc2O)cc1", "note": "(configuration not stated)", "inhibition": "6%"}
{"molecule": "Cc1ccc(CNc2ccc(N3CCOCC3)c(Cl)c2)cc1", "inhibition": "8%"}
{"molecule": "O=C(CCCC(=O)N(CC(=O)NC1CCCC1)c1cccc(F)c1)Nc1ccccn1", "inhibition": "-10.4%"}
{"molecule": "CCCc1c(C(=O)N/N=C(\\C)CCc2ccccc2)nnn1-c1nonc1N", "inhibition": "1.7%"}
{"molecule": "O=[N+]([O-])c1cccc(S(=O)(=O)N2CCN(c3ccccn3)CC2)c1", "inhibition": "-9.5%"}
{"molecule": "O=C(O)c1ccc(/C=N/NC(=O)c2cc3c(ccc4ccccc43)o2)cc1", "inhibition": "98.7% (active)"}
{"molecule": "CCC(C)Nc1nc2ccccc2n2c(C)nnc12", "note": "(configuration not stated)", "inhibition": "26.9%"}
{"molecule": "Cn1c(=O)c2[nH]c(N3CCCCC3)nc2n(C)c1=O", "inhibition": "6.6%"}
{"molecule": "COc1cccc(CNC(=O)C2CCN(c3nn4c(=O)cc(C)nc4s3)CC2)c1", "inhibition": "-8.6%"}
{"molecule": "O=S(=O)(Nc1ccc(Cl)cc1)c1ccc(N2CCOCC2)c(NC(=S)NCCN2CCOCC2)c1", "inhibition": "57.1% (active)"}
{"molecule": "C=CCC(=O)NC1CC(C)(C)Cc2c1cnn2-c1ccc(C)cc1", "note": "(configuration not stated)", "inhibition": "-12.1%"}
{"molecule": "CCOC(=O)c1sc2nc(C)nc(NCc3ccc(Cl)cc3)c2c1C", "inhibition": "0.5%"}
{"molecule": "O=C(NC1=NN(c2ccccc2)CC1)Nc1ccccc1F", "inhibition": "-3.5%"}
{"molecule": "COc1cc(NC(=O)c2noc(C)c2[N+](=O)[O-])c(OC)cc1Cl", "inhibition": "-2.3%"}
{"molecule": "COc1ccccc1NC(=O)C1CCCN(S(=O)(=O)c2ccc3c(c2)CC(C)N3C(C)=O)C1", "note": "(configuration not stated)", "inhibition": "17.3%"}
{"molecule": "CC(=O)NCCC(=O)N(C)CC1CCN(CCc2cccc(C(F)(F)F)c2)CC1", "inhibition": "-21.4%"}
{"molecule": "O=C(CC12CC3CC(CC(C3)C1)C2)NCc1ccc(F)cc1", "inhibition": "-9.3%"}
{"molecule": "c1ccc(CCNC2CCCCCC2)cc1", "inhibition": "14.2%"}
{"molecule": "Cn1c2ccccc2c(=O)c2ccc(C#Cc3ccccn3)cc21", "inhibition": "75.5% (active)"}
{"molecule": "COc1ccc(/C=N\\NC(=O)c2cc(O)c(O)c(O)c2)cc1CN1CCN(c2ccc(F)cc2)CC1", "inhibition": "-34.7%"}
{"molecule": "O=C(CSc1nc2ccccc2n1CCc1ccccc1)c1ccc(O)c(O)c1", "inhibition": "98.7% (active)"}
{"molecule": "COC(=O)c1ccc(NS(=O)(=O)c2ccc3c(c2)n(C)c(=O)n3C)cc1", "inhibition": "-7.8%"}
{"molecule": "OC(CN1CCC(Cc2ccccc2)CC1)c1ccccc1", "note": "(configuration not stated)", "inhibition": "3.5%"}
{"molecule": "CCCCn1nc(NC(=O)CC(C)C)c2cc3cc(OC)ccc3nc21", "inhibition": "2.1%"}
{"molecule": "COc1cc(/C=C2/C(=O)NN(c3ccc(Cl)cc3)C2=O)cc(OC)c1O", "inhibition": "17.9%"}
{"molecule": "COc1cc(/C=C2\\SC(=O)N(Cc3ccc(F)cc3)C2=O)cc([N+](=O)[O-])c1O", "inhibition": "53% (active)"}
{"molecule": "N=C1/C(=C\\c2ccc(-c3cccc(C(=O)O)c3)o2)C(=O)N=C2SC=C(c3ccccc3)N12", "inhibition": "88.1% (active)"}
{"molecule": "COc1cccc(-c2ocnc2C(=O)Nc2ccc(N3CCOCC3)cc2N2CCOCC2)c1", "inhibition": "-5.2%"}
{"molecule": "C=CCc1cc(Cl)ccc1OCCOCCNC(C)(C)C", "inhibition": "-15%"}
{"molecule": "OCCC1CN(Cc2ccc(F)cc2)CCN1CCc1ccccc1", "note": "(configuration not stated)", "inhibition": "-5.4%"}
{"molecule": "O=C(Cn1nc(-c2ccccc2)ccc1=O)N1CCCCC1", "inhibition": "-1.1%"}
{"molecule": "C[C@@H]1NC(=O)N(c2ccc(F)cc2)C1=O", "inhibition": "-6.6%"}
{"molecule": "COc1cccc(C(N)=O)c1OC(=O)Cc1ccccc1F", "inhibition": "-0.1%"}
{"molecule": "Cc1sc2ncn(CC(=O)N3CCCC(C)C3)c(=O)c2c1S(=O)(=O)N1CCCCC1", "note": "(configuration not stated)", "inhibition": "7.1%"}
{"molecule": "CC(C)c1ccc(NC(=O)N2CCN(S(=O)(=O)c3ccccc3)CC2)cc1", "inhibition": "0%"}
{"molecule": "CN1CC(=O)N2Cc3[nH]c4ccccc4c3C[C@H]2C1=O", "inhibition": "11.2%"}
{"molecule": "Cn1cnc(S(=O)(=O)N2CCN(c3ccc(F)cc3)CC2)c1", "inhibition": "-8%"}
{"molecule": "CCC1CCCCN1CCCNC(=O)Cn1ncn2nc(-c3ccc(OC)cc3)cc2c1=O", "note": "(configuration not stated)", "inhibition": "-4%"}
{"molecule": "Cc1cc(-c2ccc(C)c(S(=O)(=O)NCCCN(Cc3ccccc3)C(C)C)c2)on1", "inhibition": "3.1%"}
{"molecule": "COc1ccc(NC(=O)CN(CC(=O)Nc2ccc(OC)cc2)C(C)(C)CO)cc1", "inhibition": "10.8%"}
{"molecule": "Cn1c(=O)[nH]c(=O)c2c1[nH]c(=S)n2CCCc1ccccc1", "inhibition": "2.5%"}
{"molecule": "CN(Cc1ccccc1)C(=O)COC(=O)COc1ccc(C#N)cc1", "inhibition": "-2.2%"}
{"molecule": "COc1ccc2c(c1)C(=NNC(=O)c1ccccn1)c1cc(OC)ccc1-2", "inhibition": "99.3% (active)"}
{"molecule": "CCN(CC)c1ccc(NC(=O)CCNS(=O)(=O)c2ccc3c(c2)CCC(=O)N3)c(C)c1", "inhibition": "-13.1%"}
{"molecule": "CCN(CC)CCNC(=O)CCN1N=C(c2ccccc2)CCC1=O", "inhibition": "2.7%"}
{"molecule": "O=C(N[C@@H](Cc1ccccc1)C(=O)N1CCC2(CC1)NCCc1[nH]cnc12)c1cccc(F)c1", "inhibition": "19.9%"}
{"molecule": "CN(C(=O)CSc1cn(CC(=O)N2CCOCC2)c2ccccc12)c1ccccc1", "inhibition": "-6.1%"}
{"molecule": "COc1ccc(CN2C(=O)c3cccnc3C2=O)cc1S(=O)(=O)NC1CCCCC1", "inhibition": "-2.5%"}
{"molecule": "COc1ccc(/C=C/C(=O)NC(=S)Nc2cc([N+](=O)[O-])ccc2O)cc1OC", "inhibition": "95.7% (active)"}
{"molecule": "CCOC(=O)c1ccc(N/N=C/c2cc(Br)cc([N+](=O)[O-])c2O)cc1", "inhibition": "27.8%"}
{"molecule": "O=c1[nH]c2ccc(NS(=O)(=O)c3ccc(F)c(Cl)c3)cc2[nH]1", "inhibition": "-7.2%"}
{"molecule": "CC1=C(C(=O)OC(C)C)C(c2ccc(Cl)cc2)n2c(s/c(=C\\c3ccc(OCC(=O)O)cc3)c2=O)=N1", "note": "(configuration not stated)", "inhibition": "97.4% (active)"}
{"molecule": "Nc1[nH]n2c(=O)cc(-c3ccccc3)nc2c1N=Nc1ccc2c(c1)OCO2", "inhibition": "98.8% (active)"}
{"molecule": "O=C(Nc1ccc(Cl)c(Cl)c1)Nc1ccccn1", "inhibition": "3.2%"}
{"molecule": "COC(=O)c1sccc1NC(=O)Nc1ccc(C)cc1C", "inhibition": "-7.1%"}
{"molecule": "CC(=O)c1ccc(NC(=O)CSc2nc(C)cc(C)c2C(N)=O)cc1", "inhibition": "-9.9%"}
{"molecule": "Cc1cccc(NC(=O)c2cc3c(=O)n4ccccc4nc3s2)c1", "inhibition": "93.3% (active)"}
{"molecule": "COc1ccc(C2NN=C(c3ccc(C)cc3)S2)cc1", "note": "(configuration not stated)", "inhibition": "-9.5%"}
{"molecule": "COc1ccc(Cl)cc1NC(=O)C/C(C)=N/NC(=O)c1ccc(O)cc1", "inhibition": "-3.4%"}
{"molecule": "CN(C)N1C(N)=C(C#N)C(c2cccc(Cl)c2)C2=C1CCCC2=O", "note": "(configuration not stated)", "inhibition": "0.6%"}
